From the supplement of paper PMC7156485
Values without a mark were called inactive.

system: HCC1569; assay: H1.0 immunofluorescence intensity relative to DMSO (% of DMSO); higher = stronger H1.0 induction, active = 140 or more; conditions: concentration: 10 µM; 24 h
Method in brief: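 HCC1569 and TDF cells were seeded at 800 per well in 384-well plates in RPMI with 10% FBS and treated with compounds at 10 µM for 24 h at 37 °C, in triplicate. After fixation in 3.7% formaldehyde, cells were stained with a rabbit anti-H1.0 antibody, an AlexaFluor 647 secondary and DAPI, and six fields per well were imaged at ×10. H1.0 nuclear intensity or cell number is given as percent of the plate control, using the median of replicates, with HCC1569 values smoothed for positional effects.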
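Further: TDF is a line of transformed human dermal fibroblasts of mesenchymal origin.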

For `CC1(C(=O)O)CCCC2(C)c3cc(O)ccc3CCC12` (centres undefined) [Podocarpic acid], which H1.0 immunofluorescence intensity is on record?
Its H1.0 immunofluorescence intensity is 85.3.

For `CC(=O)C1=C(O)C2C3c4c[nH]c5cccc(c45)CC3C(C)(C)N2C1=O` (centres undefined) [Cyclopiazonic acid], which H1.0 immunofluorescence intensity is on record?
Its H1.0 immunofluorescence intensity is 101.

With `O=c1[nH]c2ccccc2n1C1CCN(CCCC(c2ccc(F)cc2)c2ccc(F)cc2)CC1` [Pimozide] as the compound, how does the H1.0 immunofluorescence intensity read?
Its H1.0 immunofluorescence intensity is 144 (active).

Which H1.0 immunofluorescence intensity does the source give for `CCCC[N+]1(C)C2CC(OC(=O)C(CO)c3ccccc3)CC1C1OC12.[Br-]` (single isomer, unassigned; (-)) [(-)-Scopolamine,n-Butyl-, bromide] here?
Its H1.0 immunofluorescence intensity is 109.

With `CC(=O)NCCc1c[nH]c2ccccc12` [N-Acetyltryptamine] as the compound, how does the H1.0 immunofluorescence intensity read?
Its H1.0 immunofluorescence intensity is 94.1.

How did the H1.0 immunofluorescence intensity turn out when `C[N+]1(C)C2CCC1CC(OC(=O)C(CO)c1ccccc1)C2.O=[N+]([O-])[O-]` (centres undefined) [Atropine methyl nitrate] was run?
Its H1.0 immunofluorescence intensity is 89.7.

`Cl.c1ccc2c(c1)OCC(C1=NCCN1)O2` (centres undefined) [Idazoxan hydrochloride] was tested. Which H1.0 immunofluorescence intensity did it give?
The H1.0 immunofluorescence intensity was 99.

For `C#C[C@]1(O)CC[C@H]2[C@@H]3CC[C@H]4Cc5nc6nc7ccccc7n6cc5C[C@]4(C)[C@H]3CC[C@@]21C`, which H1.0 immunofluorescence intensity is on record?
The H1.0 immunofluorescence intensity was 145 (active).

How did the H1.0 immunofluorescence intensity turn out when `COc1ccc(C(=O)c2c(C)n(CCN3CCOCC3)c3ccccc23)cc1` [Pravadoline] was run?
The H1.0 immunofluorescence intensity was 93.3.

With `CS(=O)(=O)O.S=C=Nc1cccc(C2(N3CCCCC3)CCCCC2)c1` [Metaphit methanesulfonate] as the compound, how does the H1.0 immunofluorescence intensity read?
Its H1.0 immunofluorescence intensity is 94.5.

How did the H1.0 immunofluorescence intensity turn out when `O=c1[nH]c2ccccc2n1C1CCN(Cc2ccc(-c3nc4cc5[nH]cnc5cc4nc3-c3ccccc3)cc2)CC1` [Akt Inhibitor VIII, Isozyme-Selective, Akti-1/2] was run?
Its H1.0 immunofluorescence intensity is 131.

How did the H1.0 immunofluorescence intensity turn out when `CCCCCC(C=CC=CCC=CCC=CCCCC(=O)O)OO` (centres undefined) was run?
The H1.0 immunofluorescence intensity was 113.

For `C[C@]12CC[C@@H](O)C[C@@H]1CC[C@@H]1[C@@H]2CC[C@]2(C)[C@@H](O)CC[C@@H]12` [5alpha-Androstane-3alpha,17beta-diol], which H1.0 immunofluorescence intensity is on record?
Its H1.0 immunofluorescence intensity is 88.8.

How did the H1.0 immunofluorescence intensity turn out when `CCN(C)C(=O)Oc1cccc(C(C)N(C)C)c1` (centres undefined) [Rivastigmine] was run?
The H1.0 immunofluorescence intensity was 105.

For `CCCN1CCCC(c2cccc(O)c2)C1.Cl` (stereo not drawn) [S(-)-3PPP hydrochloride], which H1.0 immunofluorescence intensity is on record?
The H1.0 immunofluorescence intensity was 104.

`CC(=O)[C@H]1CC[C@H]2[C@@H]3CC[C@H]4C[C@](C)(O)CC[C@]4(C)[C@H]3CC[C@]12C` [(3alpha,5alpha)-3-hydroxy-3-methylpregnan-20-one] was tested. Which H1.0 immunofluorescence intensity did it give?
Its H1.0 immunofluorescence intensity is 111.

`O=P1(N(CCCl)CCCl)NCCCO1` (centres undefined) [Cyclophosphamide] was tested. Which H1.0 immunofluorescence intensity did it give?
Its H1.0 immunofluorescence intensity is 101.

Which H1.0 immunofluorescence intensity does the source give for `CC(=O)OC1C(=O)C2(C)C(O)CC3OCC3(OC(C)=O)C2C(OC(=O)c2ccccc2)C2(O)CC(O)C(C)=C1C2(C)C` (centres undefined) [Baccatin III] here?
The H1.0 immunofluorescence intensity was 105.

With `CN(c1nc2ccccc2s1)C1CCN(CC(O)COc2ccc(F)c(F)c2)CC1.Cl.Cl` (centres undefined) as the compound, how does the H1.0 immunofluorescence intensity read?
Its H1.0 immunofluorescence intensity is 141 (active).

How did the H1.0 immunofluorescence intensity turn out when `CC(N)C(O)c1ccc(O)c(O)c1` (single isomer, unassigned; (-)) [(-)-alpha-Methylnorepinephrine] was run?
The H1.0 immunofluorescence intensity was 93.1.

How did the H1.0 immunofluorescence intensity turn out when `CCCCCCC(=O)CCCCCCC=CCC(O)C(O)C(N)(CO)C(=O)O` (centres undefined) [Myriocin] was run?
The H1.0 immunofluorescence intensity was 87.9.

`C[N+]1([O-])C2CCC1CC(OC(=O)C(CO)c1ccccc1)C2.Cl` (centres undefined) was tested. Which H1.0 immunofluorescence intensity did it give?
Its H1.0 immunofluorescence intensity is 85.

Which H1.0 immunofluorescence intensity does the source give for `CNC(=O)OCC[N+](C)(C)C.[Cl-]` [Methylcarbamylcholine chloride] here?
The H1.0 immunofluorescence intensity was 95.8.

For `Cc1sc2ccccc2c1CC1=NCCN1.O=C(O)C(=O)O` [Benazoline oxalate], which H1.0 immunofluorescence intensity is on record?
Its H1.0 immunofluorescence intensity is 81.1.

With `CCCCCC1OC1CC=CCCCCCCCC(=O)O` (centres undefined) [Leukotoxin B (12,13-EODE)] as the compound, how does the H1.0 immunofluorescence intensity read?
Its H1.0 immunofluorescence intensity is 100.

`NC(CCCCCP(=O)(O)O)C(=O)O` (stereo not drawn) [D(-)-2-Amino-7-phosphonoheptanoic acid] was tested. Which H1.0 immunofluorescence intensity did it give?
The H1.0 immunofluorescence intensity was 99.2.

Which H1.0 immunofluorescence intensity does the source give for `CC12CCC3C(CCC4=CC(=O)CCC43C)C1CCC2=O` (centres undefined) [4-Androstene-3,17-dione] here?
Its H1.0 immunofluorescence intensity is 90.

`C[N+](C)(C)CCCCCCCCCC[N+](C)(C)C` [Decamethonium] was tested. Which H1.0 immunofluorescence intensity did it give?
Its H1.0 immunofluorescence intensity is 102.

For `CC1OC1P(=O)([O-])[O-].[Na+].[Na+]` (centres undefined) [Phosphomycin disodium], which H1.0 immunofluorescence intensity is on record?
The H1.0 immunofluorescence intensity was 101.

Which H1.0 immunofluorescence intensity does the source give for `Br.CCCN(CCC)C1CCc2ccc(O)cc2C1` (stereo not drawn) [R-(+)-7-Hydroxy-DPAT hydrobromide] here?
Its H1.0 immunofluorescence intensity is 101.

How did the H1.0 immunofluorescence intensity turn out when `CS(=O)(=O)O.Cc1c(C(=O)c2cccc3ccccc23)c2cccc3c2n1C(CN1CCOCC1)CO3` (stereo not drawn) [( R)-(+)-WIN 55,212-2 mesylate] was run?
Its H1.0 immunofluorescence intensity is 209 (active).

`CN(C)C(=O)Oc1ccc[n+](C)c1.[Br-]` [Pyridostigmine bromide] was tested. Which H1.0 immunofluorescence intensity did it give?
Its H1.0 immunofluorescence intensity is 108.

Which H1.0 immunofluorescence intensity does the source give for `CC12CCC(O)CC1CCC1C2CCC2(C)C(C(=O)CO)CCC12` (stereo not drawn) [3-alpha,21-Dihydroxy-5-alpha-pregnan-20-one] here?
Its H1.0 immunofluorescence intensity is 87.

For `Clc1cnc(Oc2ccc(Oc3ncc(Cl)cc3Cl)cc2)c(Cl)c1`, which H1.0 immunofluorescence intensity is on record?
The H1.0 immunofluorescence intensity was 99.2.

How did the H1.0 immunofluorescence intensity turn out when `O=P([O-])(O)C(Cl)(Cl)P(=O)([O-])O.[Na+].[Na+]` [Clodronic acid] was run?
The H1.0 immunofluorescence intensity was 96.4.

For `CN(C)CCc1ccc(O)cc1.CN(C)CCc1ccc(O)cc1.O=S(=O)(O)O` [Hordenine sulfate], which H1.0 immunofluorescence intensity is on record?
The H1.0 immunofluorescence intensity was 99.9.

How did the H1.0 immunofluorescence intensity turn out when `CCC1(O)C(=O)OCc2c1cc1n(c2=O)Cc2cc3ccccc3nc2-1` [(S)-(+)-Camptothecin] was run?
The H1.0 immunofluorescence intensity was 114.

`N#CC(C#N)=Cc1cc(O)c(O)c(O)c1` [Tyrphostin 25] was tested. Which H1.0 immunofluorescence intensity did it give?
Its H1.0 immunofluorescence intensity is 113.

`Cl.Oc1ccc2c3c1OC1c4[nH]c5ccccc5c4CC4(O)C(C2)N(CC2CC2)CCC314` (centres undefined) [Naltrindole hydrochloride] was tested. Which H1.0 immunofluorescence intensity did it give?
Its H1.0 immunofluorescence intensity is 114.
